According to PubChem BioAssay AID1159580 (chemical genetic matrix, 2015):
Several values for one entry are separate records, joined by “and”; a condition that tells them apart may be missing. Equal entries are not always repeated. About 2,000 (36%) of roughly 5,500 compounds were called active. About 18% were inconclusive and are not listed. This is one part of the list. Unmarked numbers belong to inactive results. Cut-off read from the data, not from the text of the source: active = normalized growth mostly below about 0.91 (no sharp cut-off); inconclusive = no clear call, values can overlap the other calls; inactive = mostly above about 0.92.

Test: chemical genetic growth profiling, strain panel (AID 1159580);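 note: tested at 20 µM; growth read once vehicle control cultures reached saturation at 30 °C; 1 = growth at the plate median or of vehicle wells; lower values mean less growth of the strain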
Conditions: growth OD

CN1C(C(=O)Nc2ccccn2)=C(O)c2ccccc2S1(=O)=O
normalized growth (S. cerevisiae deletion strains, locus YKL009W, strain mrt4, active compounds read low): 0.963 | normalized growth (S. cerevisiae deletion strains, locus YKL068W, active compounds read low): 0.925 (active) | normalized growth (S. cerevisiae deletion strains, locus YKL085W, strain MDH1 (second series), active compounds read low): 0.935 | normalized growth (S. cerevisiae deletion strains, locus YKL085W, strain MDH1, active compounds read low): 0.935 | normalized growth (S. cerevisiae deletion strains, locus YKL160W, strain elf1, active compounds read low): 0.933 | normalized growth (S. cerevisiae deletion strains, locus YKL190W, strain CNB1, active compounds read low): 1.01 | normalized growth (S. cerevisiae deletion strains, locus YKR001C, strain vps1, active compounds read low): 0.969 | normalized growth (S. cerevisiae deletion strains, locus YKR026C, strain gcn3, active compounds read low): 0.958 | normalized growth (S. cerevisiae deletion strains, locus YKR091W, strain srl3, active compounds read low): 0.968 | normalized growth (S. cerevisiae deletion strains, locus YLL001W, strain dnm1, active compounds read low): 0.963 | normalized growth (S. cerevisiae deletion strains, locus YLL026W, active compounds read low): 0.93 (active) | normalized growth (S. cerevisiae deletion strains, locus YLL041C, strain sdh2, active compounds read low): 0.953 | normalized growth (S. cerevisiae deletion strains, locus YLR027C, strain aat2, active compounds read low): 0.932 | normalized growth (S. cerevisiae deletion strains, locus YLR039C, strain RIC1, active compounds read low): 0.984 | normalized growth (S. cerevisiae deletion strains, locus YLR058C, strain SHM2, active compounds read low): 0.982 | normalized growth (S. cerevisiae deletion strains, locus YLR102C, strain apc9, active compounds read low): 0.946 | normalized growth (S. cerevisiae deletion strains, locus YLR113W, strain HOG1, active compounds read low): 0.934 | normalized growth (S. cerevisiae deletion strains, locus YLR221C, strain rsa3, active compounds read low): 0.925 | normalized growth (S. cerevisiae deletion strains, locus YLR258W, strain gsy2, active compounds read low): 0.95 | normalized growth (S. cerevisiae deletion strains, locus YLR262C, strain YPT6 (second series), active compounds read low): 0.919 | normalized growth (S. cerevisiae deletion strains, locus YLR262C, strain YPT6, active compounds read low): 0.998 | normalized growth (S. cerevisiae deletion strains, locus YLR268W, strain sec22, active compounds read low): 0.921 | normalized growth (S. cerevisiae deletion strains, locus YLR320W, strain mms22, active compounds read low): 0.881 | normalized growth (S. cerevisiae deletion strains, locus YLR330W, strain CHS5, active compounds read low): 0.967 | normalized growth (S. cerevisiae deletion strains, locus YLR342W, strain FKS1 (second series), active compounds read low): 0.94 | normalized growth (S. cerevisiae deletion strains, locus YLR342W, strain FKS1, active compounds read low): 0.931 | normalized growth (S. cerevisiae deletion strains, locus YLR357W, strain rsc2, active compounds read low): 1 | normalized growth (S. cerevisiae deletion strains, locus YLR370C, strain arc18, active compounds read low): 0.985 | normalized growth (S. cerevisiae deletion strains, locus YLR371W, strain rom2, active compounds read low): 0.95 | normalized growth (S. cerevisiae deletion strains, locus YLR384C, strain iki3, active compounds read low): 0.961 | normalized growth (S. cerevisiae deletion strains, locus YLR418C, strain cdc73, active compounds read low): 0.905 | normalized growth (S. cerevisiae deletion strains, locus YML016C, strain PPZ1, active compounds read low): 0.965 | normalized growth (S. cerevisiae deletion strains, locus YML032C, strain rad52, active compounds read low): 0.954 | normalized growth (S. cerevisiae deletion strains, locus YML120C, strain ndi1, active compounds read low): 0.95 | normalized growth (S. cerevisiae deletion strains, locus YML124C, strain tub3, active compounds read low): 0.95 | normalized growth (S. cerevisiae deletion strains, locus YMR058W, strain fet3, active compounds read low): 0.961 | normalized growth (S. cerevisiae deletion strains, locus YMR078C, strain ctf18, active compounds read low): 0.926 | normalized growth (S. cerevisiae deletion strains, locus YMR125W, strain sto1, active compounds read low): 0.985 | normalized growth (S. cerevisiae deletion strains, locus YMR129W, active compounds read low): 0.935 | normalized growth (S. cerevisiae deletion strains, locus YMR205C, strain PFK2, active compounds read low): 0.781 (active) | normalized growth (S. cerevisiae deletion strains, locus YMR223W, strain ubp8, active compounds read low): 0.97 | normalized growth (S. cerevisiae deletion strains, locus YMR231W, strain pep5, active compounds read low): 0.97 | normalized growth (S. cerevisiae deletion strains, locus YMR263W, strain SAP30, active compounds read low): 0.996 | normalized growth (S. cerevisiae deletion strains, locus YMR307W, strain GAS1, active compounds read low): 0.836 and 1 | normalized growth (S. cerevisiae deletion strains, locus YNL067W, strain RPL9B, active compounds read low): 1 | normalized growth (S. cerevisiae deletion strains, locus YNL071W, strain lat1, active compounds read low): 0.786 (active) | normalized growth (S. cerevisiae deletion strains, locus YNL128W, strain TEP1, active compounds read low): 1.02 | normalized growth (S. cerevisiae deletion strains, locus YNL153C, strain GIM3, active compounds read low): 0.984 | normalized growth (S. cerevisiae deletion strains, locus YNL175C, strain NOP13, active compounds read low): 0.971 | normalized growth (S. cerevisiae deletion strains, locus YNL183C, strain NPR1, active compounds read low): 0.919 | normalized growth (S. cerevisiae deletion strains, locus YNL197C, strain WHI3, active compounds read low): 0.97 | normalized growth (S. cerevisiae deletion strains, locus YNL209W, strain ssb2, active compounds read low): 0.982 | normalized growth (S. cerevisiae deletion strains, locus YNL224C, strain SQS1, active compounds read low): 0.968 | normalized growth (S. cerevisiae deletion strains, locus YNL233W, strain BNI4, active compounds read low): 0.993 | normalized growth (S. cerevisiae deletion strains, locus YNL248C, strain rpa49, active compounds read low): 1.26 [resistant] (active) | normalized growth (S. cerevisiae deletion strains, locus YNL250W, strain rad50, active compounds read low): 0.923 | normalized growth (S. cerevisiae deletion strains, locus YNL271C, strain bni1, active compounds read low): 0.911 (active) | normalized growth (S. cerevisiae deletion strains, locus YNL298W, strain CLA4, active compounds read low): 0.935 | normalized growth (S. cerevisiae deletion strains, locus YNL307C, strain MCK1, active compounds read low): 0.82 (active) | normalized growth (S. cerevisiae deletion strains, locus YNL322C, strain KRE1 (second series), active compounds read low): 0.943 | normalized growth (S. cerevisiae deletion strains, locus YNL322C, strain KRE1, active compounds read low): 0.973 and 1 | normalized growth (S. cerevisiae deletion strains, locus YNR049C, strain mso1, active compounds read low): 0.964 | normalized growth (S. cerevisiae deletion strains, locus YNR052C, strain pop2, active compounds read low): 0.965 | normalized growth (S. cerevisiae deletion strains, locus YOL006C, strain TOP1, active compounds read low): 0.999 | normalized growth (S. cerevisiae deletion strains, locus YOL012C, strain htz1): 0.613 | normalized growth (S. cerevisiae deletion strains, locus YOL147C, strain pex11, active compounds read low): 0.944 | normalized growth (S. cerevisiae deletion strains, locus YOR001W, strain rrp6, active compounds read low): 0.92 | normalized growth (S. cerevisiae deletion strains, locus YOR061W, strain CKA2, active compounds read low): 0.976 | normalized growth (S. cerevisiae deletion strains, locus YOR069W, strain VPS5, active compounds read low): 0.966 | normalized growth (S. cerevisiae deletion strains, locus YOR070C, strain gyp1, active compounds read low): 0.973 | normalized growth (S. cerevisiae deletion strains, locus YOR080W, strain dia2, active compounds read low): 0.978 | normalized growth (S. cerevisiae deletion strains, locus YOR083W, strain WHI5 (second series), active compounds read low): 0.99 | normalized growth (S. cerevisiae deletion strains, locus YOR083W, strain WHI5, active compounds read low): 0.946 | normalized growth (S. cerevisiae deletion strains, locus YOR106W, strain vam3, active compounds read low): 0.965 | normalized growth (S. cerevisiae deletion strains, locus YOR136W, strain idh2, active compounds read low): 0.988 | normalized growth (S. cerevisiae deletion strains, locus YOR144C, strain elg1, active compounds read low): 0.953 | normalized growth (S. cerevisiae deletion strains, locus YOR184W, strain ser1, active compounds read low): 0.961 | normalized growth (S. cerevisiae deletion strains, locus YOR231W, strain MKK1, active compounds read low): 0.945 | normalized growth (S. cerevisiae deletion strains, locus YOR265W, strain rbl2, active compounds read low): 0.967 | normalized growth (S. cerevisiae deletion strains, locus YOR270C, strain vph1, active compounds read low): 0.954 | normalized growth (S. cerevisiae deletion strains, locus YOR290C, strain snf2, active compounds read low): 0.971 | normalized growth (S. cerevisiae deletion strains, locus YOR316C, strain cot1, active compounds read low): 0.95 | normalized growth (S. cerevisiae deletion strains, locus YPL051W, strain arl3, active compounds read low): 0.961 | normalized growth (S. cerevisiae deletion strains, locus YPL055C, strain LGE1, active compounds read low): 0.987 | normalized growth (S. cerevisiae deletion strains, locus YPL078C, strain atp4, active compounds read low): 0.95 | normalized growth (S. cerevisiae deletion strains, locus YPL106C, strain sse1, active compounds read low): 0.989 | normalized growth (S. cerevisiae deletion strains, locus YPL240C, strain hsp82, active compounds read low): 0.953 | normalized growth (S. cerevisiae deletion strains, locus YPL241C, strain CIN2, active compounds read low): 0.967 | normalized growth (S. cerevisiae deletion strains, locus YPL256C, strain CLN2, active compounds read low): 0.907 | normalized growth (S. cerevisiae deletion strains, locus YPR119W, strain clb2, active compounds read low): 0.931 | normalized growth (S. cerevisiae deletion strains, locus YPR141C, strain kar3, active compounds read low): 0.923 | normalized growth (S. cerevisiae deletion strains, locus YPR163C, strain tif3, active compounds read low): 0.885 (active) | normalized growth (S. cerevisiae deletion strains, locus YPR167C, strain met16, active compounds read low): 0.962 | normalized growth (S. cerevisiae deletion strains, strain wtn01, active compounds read low): 0.961 | normalized growth (S. cerevisiae strains, strain wild type, active compounds read low): 0.984
